PubChem BioAssay AID687020 (Broad Institute, 2013)
Out of some 1,400 compounds screened, about 100 (7.1%) were called active. How the calls were made is not given here. Not all results are given here. Results with a measured potency or affinity are listed apart.

Assay: Vero cell toxicity, dose response, cytotoxicity control, plate reader, cherry-pick samples (AID 687020);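 further: compounds incubated with cells for three days before luminescence read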
Details: Vero cells toxicity; series mostly up to 19.5 µM

Row | Compound | outcome
1 | O=S(=O)(Nc1nc(SCc2ccc(Cl)cc2)n[nH]1)c1ccc(F)cc1 | inactive
2 | O=C(NCCc1ccccc1)c1ccccc1NC(=O)C1CCCCC1C(=O)O (centres undefined) | inactive
3 | Cc1ccc(C(=O)OCC(=O)Nc2ccccc2C(F)(F)F)cc1S(=O)(=O)N1CCCCC1 | inactive
4 | OC[C@@H]1[C@@H](c2ccccc2)C2(CN(Cc3nccs3)C2)N1Cc1cccnc1 | inactive
5 | C[C@@H]1CN([C@@H](C)CO)C(=O)c2cc(C#Cc3cccc(F)c3)cnc2O[C@@H]1CN(C)C(=O)C1CCC1 | inactive
6 | CC(=O)NC(c1cccc(F)c1)c1nc(-c2ccc(N(C)C)cc2)cs1 (centres undefined) | inactive
7 | CC(C)CCCN1CCN=C1Nc1ccccc1 | inactive
8 | CC1CCC(CN2C(Nc3ccccc3)=NC[C@@H]2C)CC1 (some centres undefined) | inactive
9 | Cc1ccc(/C=N/NC(=O)c2ccc(-n3cnnn3)cc2)cc1 | inactive
10 | CS(=O)(=O)N1[C@@H]2CNC[C@H]1C2c1ccc(-c2ccccc2)cc1 (some centres undefined) | inactive
11 | COc1ccc2c(c1)OC[C@H]1[C@H]2N2C(=O)c3cc(OC)ccc3NC(=O)[C@@]2(C)[C@H]1c1ccccc1 | inactive
12 | CCOC(=O)C1CCN(C(=O)C2CC(=O)N(c3ccc4c(c3)OCCO4)C2)CC1 (centres undefined) | inactive
13 | c1ccc(COCCCn2cc(-c3ccccc3)nn2)cc1 | inactive
14 | C[C@@H]1CN([C@H](C)CO)C(=O)c2cc(C#Cc3ccc(F)cc3)cnc2O[C@@H]1CN(C)C | inactive
15 | CCCNC(=O)NC[C@@H]1[C@@H](c2ccc(C3=CCCC3)cc2)[C@@H](CO)N1C(=O)CC | inactive
16 | COc1ccccc1S(=O)(=O)N(C)C[C@H]1Oc2cc(C#CCC(C)C)ccc2S(=O)(=O)N([C@@H](C)CO)C[C@@H]1C | inactive
17 | N#C[C@H]1[C@H](c2ccc(C#CC3CCCCC3)cc2)[C@@H](CO)N1C(=O)Cc1ccccn1 | inactive
18 | CCc1c(C2(O)CCCCC2)[nH]c2c(C(=O)OC)cc(Cl)cc12 | inactive
19 | Cc1ccc(S(=O)(=O)N2CCCCC2)cc1NC(=O)CCOc1ccccc1 | inactive
20 | COc1ccc(NC(=O)CN(C)CCOc2ccc(Cl)cc2)cc1OC | inactive

Row | Compound | outcome
21 | CCN(CC)S(=O)(=O)c1ccc(N2CCOCC2)c(NC(=O)c2ccccc2)c1 | inactive
22 | O=C(COc1ccc2c(-c3ccccc3)cc(=O)oc2c1)NC1CCS(=O)(=O)C1 (centres undefined) | inactive
23 | C[C@H](CO)N1C[C@H](C)[C@H](CN(C)C(=O)Nc2ccc(-c3ccccc3)cc2)OCc2ccccc2-c2c(n(C)c3ccccc23)C1=O | inactive
24 | CCOC(=O)C1=C(CS(=O)(=O)c2ccc(C)cc2)NC(=O)NC1c1cc(OC)c(O)c(OC)c1 (centres undefined) | inactive
25 | COc1ccccc1CNC(=O)CCCN1C(=O)NC2(CCCC2)C1=O | inactive
26 | COc1ccccc1Cn1c(=S)[nH]c2cc(C(=O)N3CC(C)CC(C)C3)ccc2c1=O (centres undefined) | inactive
27 | CCc1ccc(NC(=O)COc2ccc3c(c2)OCO3)cc1 | inactive
28 | CC1CCc2sc(C(=O)NN=C3CCCC3)cc2C1 (centres undefined) | inactive
29 | COc1ccc(S(=O)(=O)N2CCC(C(=O)N[C@H](C(=O)NCc3ccccc3)C(C)C)CC2)cc1 | inactive
30 | CC(C)c1ccc(NC(=O)[C@H](NC(=O)[C@@H]2Cc3ccccc3CN2)c2ccccc2)cc1 | inactive
31 | COc1ccc(NC(=O)Nc2cccc3c2O[C@H](CN(C)C(=O)NC2CCCCC2)[C@H](C)CN([C@@H](C)CO)C3=O)cc1 | inactive
32 | CCCNC(=O)N1[C@H](CO)[C@H](c2ccccc2)[C@@H]1CNC(=O)c1ccc(F)cc1 | inactive
33 | COc1ccc(S(=O)(=O)N2CCCCCC2)cc1NC(=O)Cc1cccc(C(F)(F)F)c1 | inactive
34 | O=C(C1CC1)N1[C@@H](CO)[C@@H]2c3ccccc3NC[C@@H]21 | inactive
35 | C[C@H](NC(=O)[C@H]1N[C@H]2c3ccc(-c4cccnc4)c(=O)n3C[C@H]2[C@@H]1CO)c1ccccc1 | inactive
36 | O=C(NCc1ccccc1F)[C@H]1N[C@H]2c3ccc(-c4ccccc4F)c(=O)n3C[C@H]2[C@@H]1CO | inactive
37 | NC(=O)c1ccccc1NC(=O)COC(=O)C1(c2ccccc2)CC1 | inactive
38 | CSCCC(NC(=O)COc1ccccc1)C(=O)OCCOc1ccc(C)cc1 (centres undefined) | inactive
39 | COc1cc(OC)cc(C(=O)Nc2ccc(N3CCN(C(=O)c4cccs4)CC3)cc2)c1 | inactive
40 | Cc1cccc(OCC(=O)Nc2ccc(N3CCN(C(=O)c4ccccc4)CC3)cc2)c1C | inactive

Row | Compound | outcome
41 | C/C(CC(=O)Nc1ccc(Cl)c(Cl)c1)=N\NC(=O)Cc1ccccc1 | inactive
42 | COc1ccc(S(=O)(=O)Nc2cccc3c2O[C@@H](CN(C)S(C)(=O)=O)[C@@H](C)CN([C@@H](C)CO)C3=O)cc1 | inactive
43 | CCC(C)c1ccc(NC(=O)NCCN2CCCCC2)cc1 (centres undefined) | inactive
44 | OC(CSc1nnnn1-c1ccccc1)Cn1c2ccccc2c2ccccc21 (centres undefined) | inactive
45 | C[C@@H]1CCCCO[C@H](CN(C)S(=O)(=O)c2ccccc2)[C@@H](C)CN([C@@H](C)CO)C(=O)c2cc(NC(=O)c3ccncc3)ccc2O1 | inactive
46 | CCC(N=c1cc(-c2ccc(OC)c(OC)c2)oc2ccc(C)cc12)C(=O)O (centres undefined) | inactive
47 | CN(C)S(=O)(=O)N1CCC(Oc2ccc(C(=O)N3CCCCCCC3)cc2)CC1 | inactive
48 | O=C(NCC1CC1)c1onc(CSc2ccc(F)c(F)c2)c1C(=O)NCC1CC1 | inactive
49 | O=C(O)CCCCCCCCc1cn(CCc2c[nH]c3ccccc23)nn1 | inactive
50 | COc1ccc(S(=O)(=O)N2CCN(CC(=O)NC3CC3)CC2)cc1 | inactive
51 | COc1ccc(CC(=O)NC2CCCCCC2)c(OC)c1 | inactive
52 | CC12CCC(=O)N1C(C(=O)Nc1nc(-c3ccccc3)cs1)CS2 (centres undefined) | inactive
53 | C[C@@H]1CCCCO[C@H](CN(C)S(C)(=O)=O)[C@@H](C)CN([C@H](C)CO)C(=O)c2cc(NC(=O)CCC(F)(F)F)ccc2O1 | inactive
54 | O=C(Cn1cnc2c(NCc3ccccc3)ncnc21)NCC1CCCO1 (centres undefined) | inactive
55 | CCCN1Cc2cccc(C(=O)Nc3ccc4c(c3)OCCO4)c2C1=O | inactive
56 | Cn1cc([C@]2(O)C(=O)Nc3ccccc32)c2ccccc21 | inactive
57 | CN1c2ccc(Br)cc2[C@@H]2[C@@H](CCN2S(=O)(=O)c2ccccc2)[C@H]1CO | inactive
58 | CCN(CC(=O)Nc1c(F)cccc1F)C(=O)C1CCN(S(=O)(=O)c2ccc(F)cc2)CC1 | inactive
59 | Cc1ccccc1NS(=O)(=O)c1ccc(S(=O)(=O)N2CCCC2)cc1 | inactive
